From ChEMBL document CHEMBL1157539, “Thousands of chemical starting points for antimalarial lead identification” (Nature, 2010) come the findings set out here.

The experiment relates to Plasmodium falciparum. The experiment in a line: GSK_TCMDC: Inhibition of Plasmodium falciparum 3D7 in whole red blood cells, using parasite LDH activity as an index of growth. Test compounds present at 2uM. The class given is functional.
Usually Inhibition stands for the share of the control response that was lost under treatment. Compound `CC(=O)Nc1nc(C(=O)Nc2cccc(-c3cccc(-c4nc5ccccc5[nH]4)c3)c2)cs1` showed an Inhibition of 100%. As for `Cc1cc(N[C@@H](Cc2ccccc2)C(=O)NCc2cccs2)nc(NCC2CCCCC2)n1.O=C(O)C(F)(F)F`, the figure is 100%. In turn, `CCCNCc1ccc(-c2ccc(CN(CC3CCCO3)C(=O)C3CC(=O)c4ccccc43)cc2)nc1.O=C(O)C(F)(F)F` (stereo not drawn) showed an Inhibition of 100%. As for `COc1ccc(NC(=O)c2ccc(Br)c(C)c2)cc1N1CCN(Cc2ccccc2)CC1.O=C(O)C(=O)O`, the figure is 95%; as for `Cn1cncc1C(=O)Nc1cccc(-c2cccc(-c3nc4cc(C(F)(F)F)ccc4[nH]3)c2)c1`, 100%; as for `CCN(CCNC(=O)Cn1c(C)cc2cc([N+](=O)[O-])ccc21)c1cccc(C)c1`, 97%. In turn, `O=C(Nc1cccc(-c2ccc(CN3CCCC3)cc2)c1)c1cccc(F)c1.O=C(O)C(F)(F)F` had an Inhibition of 99%. The compound `O=C(O)C(F)(F)F.O=c1[nH]c2ccc(Nc3nccc(NCCc4ccccc4)n3)cc2[nH]1` yielded an Inhibition of 100%. The result for `Cc1ccnc2nc(C(=O)Nc3cc(C(F)(F)F)ccc3N3CCCCC3)nn12` reads 96%; that for `COc1cc(C(=O)Nc2cccc(-c3cn4cccc(C)c4n3)c2)cc(OC)c1OC`, 99%.

The compound `Clc1ccc2c(NCc3ccccn3)ccnc2c1` registered an Inhibition of 99%. `COc1ccc2nccc([C@@H](O)CN3CCC(NCCOc4c(C)cccc4F)CC3)c2c1.O=C(O)C(=O)O` showed an Inhibition of 100%. The result for `CC(C)c1ccc(CN2CCCCC(NC(=O)c3cc(-c4ccccc4Cl)cs3)C2)cc1.O=C(O)C(F)(F)F` (stereo not drawn) reads 100%.
